Data taken from ChEMBL document CHEMBL3988442, “University of Dundee, Small-Polar-MMV Screening Library” (2021).
Hit rate of the full screen: of about 48,000 compounds, about 13,000 (27%) showed an effect of 50% or more. Some of the results follow.

system: Wolbachia pipientis; test: Anti-Wolbachia Cell-Based Screen; assay type: functional; set-up: scale not given: in the data most compounds retested in dose-response had high values; conditions: 5 µM

Row | Structure (SMILES) | Percent Effect
1 | Cc1nc(C(C)(C)NC(=O)Nc2ccccc2)no1 | -20.84%
2 | Cc1ncnc(NCC(C)N(C)c2ccccc2)c1C (stereo not given) | -9.709%
3 | O=C(c1cccc(-n2cccn2)c1)N1CCCOC(Cn2cccn2)C1 (stereo not given) | 8.514%
4 | Cc1cc(C(=O)NC(C)C(=O)Nc2cc(F)ccc2C)nc(C)n1 (stereo not given) | -4.486%
5 | Cc1c[nH]c(C2CCCN2C(=O)CCc2c(C)n[nH]c2C)n1 (stereo not given) | 109.7%
6 | Cl.Cl.Cl.c1cnc(NCc2cncc3c2CCN(Cc2cccnc2)C3)nc1 | 11.16%
7 | O=C(O)[C@]12CCCN(Cc3cccnc3)[C@@H]1CCN(c1cnccn1)C2 | -19.78%
8 | Cc1n[nH]cc1CNC1CCN(c2ccccc2)CC1.Cl | -14.69%
9 | CN1CCC(Oc2ccc(NC(=O)c3ccccc3)cc2)CC1 | 6.259%
10 | Cc1nc(C)n(CC2CN(c3ccc(C#N)cn3)CCO2)n1 (stereo not given) | -2.345%
11 | CCc1nc(CN(C)C2CCCN(c3cccnn3)C2)no1 (stereo not given) | 81.94%
12 | O=C(CCc1ccncc1)Nc1ccc(OCC2CC2)cc1 | 33.82%
13 | Cc1cc(C)n(Cc2cc(C(=O)N3CCCCC3c3nccs3)n[nH]2)n1 (stereo not given) | 94.44%
14 | O=C(O)C(c1ccc(Cl)c(F)c1)N1CCN(Cc2ccccn2)CC1 (stereo not given) | 0.4357%
15 | CN1CCN(C2CCN(Cc3noc(-c4ccccc4)n3)CC2)C1=O | -0.9175%
16 | c1cc(CN2CCCN(c3ccc4cc[nH]c4n3)CC2)ccn1 | -27.97%
17 | Cc1cnc(NC(=O)N2CCCC2)s1 | 11.08%
18 | CN(C)c1ncc(-c2cccc(C(N)=O)c2)c(C2CNCCO2)n1.Cl (stereo not given) | 103.6%
19 | Cc1cc(C)n(C2CCN(C(=O)c3cn4ccsc4n3)C2)n1 (stereo not given) | -17.41%
20 | O=C(Cc1ccc(-n2cnnn2)cc1)Nc1nncs1 | -7.49%
21 | CC(C)c1cc(N2CCN(c3ccc(O)cc3)CC2)n2nccc2n1 | -10.08%
22 | COCCCC(=O)N(CCC(=O)O)Cc1ccc(F)c(F)c1 | 97.51%
23 | CCN(CC1CCOC1)C(=O)c1ccc(N2CCOCC2)c(F)c1 (stereo not given) | 110.6%
24 | CCOCCNC(=O)[C@@H]1CCCN1c1nccc(Nc2ccccc2)n1 | 123.1%
25 | Cc1cc(C(=O)N2CCN(c3nc4c(C(C)C)cccc4s3)CC2)no1 | 100.9%
26 | COc1ccc(Cl)cc1-n1nc(C2CCCC2)nc1Cn1cnnn1 | -18.77%
27 | Cc1ncc(CN(C)C(=O)c2ccc(N3CCOCC3)c(F)c2)s1 | 3.379%

Row | Structure (SMILES) | Percent Effect
28 | CCOC(C)c1nc(CN2CCC(C3OCCO3)CC2)cs1 (stereo not given) | -5.348%
29 | CC(NC(=O)NCC(C)(C)O)c1ccc(-c2cncnc2)cc1 (stereo not given) | -6.963%
30 | Cc1nn(C)cc1-c1cncn1CCc1ccc2c(c1)OCCO2.Cl | 107.7%
31 | O=C(N1CCCC1)N1CCC2(CC1)COCCN(Cc1cccnc1)C2.O=C(O)C(F)(F)F.O=C(O)C(F)(F)F | -4.319%
32 | CSc1ncccc1C(=O)NC(C)c1cccc(N2CCOC2=O)c1 (stereo not given) | 5.443%
33 | O=C(O)C(F)(F)F.O=C([C@H]1C[C@@H]2CCN(c3cccc(F)c3)C[C@H]2O1)N1CCCCO1 | 96.52%
34 | CCn1/c(=N/C(=O)CSCC(=O)Nc2nccs2)sc2ccccc21 | 6.405%
35 | c1ccc(C2CN(C3CC3)CC3(CCN(Cc4ncc[nH]4)CC3)C2)cc1 (stereo not given) | -18.37%
36 | O=C(NCCOc1ccccc1)c1ccc2c(c1)C(=O)NC2=O | -4.876%
37 | Cc1ccc(-n2ncc(C(=O)N3CCCC3c3cnn(C)c3)c2C)cc1 (stereo not given) | 102.1%
38 | CN(Cc1nc(C2CC2)no1)C(=O)c1cccc(CC2CCNCC2)c1 | -25.8%
39 | CS(=O)(=O)N1CCc2[nH]cnc2C12CCN(C(=O)c1cccnc1)CC2 | -96.76%
40 | CN1C(=O)C(c2ccccc2)CC12CCN(CCN1CCCC1=O)CC2 (stereo not given) | -2.19%
41 | COCCN(Cc1cnn(C)c1)C(=O)C1COc2c(cccc2OC)C1 (stereo not given) | -6.746%
42 | Cc1cc(C(F)(F)F)cc(N2CCC3(CCC(=O)N(CCO)C3)CC2)n1 | 8.685%
43 | Cc1cccc2sc(NC(=O)CN3CCCC(O)(CO)C3)nc12 (stereo not given) | -1.543%
44 | Cc1ccc(C(=O)N2C[C@@H]3CC[C@H](C2)N(Cc2ccccc2)C3)cn1 | 101.3%
45 | Cc1csc(N2CCCN(C(=O)C(C)n3ccnc3)CC2)n1 (stereo not given) | -4.315%
46 | COc1ccc(OC)c(CN(C)c2ncc(S(N)(=O)=O)s2)c1 | -0.04358%
47 | CN1C[C@H](O)[C@]2(CCN(Cc3ccc(F)c(F)c3)C2)S1(=O)=O | 108.2%
48 | CCN1C(=O)C2(CCOCC2)c2cc(NC(=O)c3cc(C)n[nH]3)ccc21 | -4.188%
49 | Cn1ccc(CS(=O)(=O)Cc2cccc(F)c2)cc1=O | 13.57%
50 | Cn1cccc1C(=O)NCc1cn2c(n1)CN(c1ncccn1)CC2 | -46.58%
51 | O=C(NCCn1nc2ccccn2c1=O)c1cccc2[nH]ncc12 | -8.467%
52 | FC(F)(F)c1ccccc1CCC1CCCN(Cc2cscn2)C1 (stereo not given) | 15.59%
53 | CS(=O)(=O)NCc1cc(-c2cc(F)cc(F)c2)nc(N2CC[C@H](O)C2)n1 | 97.73%
54 | Cc1nnc2n1CCN(Cc1csc(-c3cnn(C)c3)n1)C2 | -23.78%

Row | Structure (SMILES) | Percent Effect
55 | CN(Cc1cccs1)C(=O)CN1CCCCC1Cn1cncn1 (stereo not given) | -8.193%
56 | Cc1cc(=O)c2ccccc2n1CC1CCN(C(C)C)C1 (stereo not given) | -7.176%
57 | CCOc1ccc(S(=O)(=O)NCCCc2ccc(N(C)C)cc2)cc1F | 11.9%
58 | CN1CCCC(N2CCN(c3cc(C(F)(F)F)ccn3)CC2)C1 (stereo not given) | -11.03%
59 | O=C(O)CC(O)(CC(=O)O)C(=O)O.c1ccc([C@@H]2CN(Cc3ccncc3)C[C@H]2c2cc[nH]n2)cc1 | 114%
60 | Cc1ncoc1C(=O)N1CC[C@@H](O)[C@@H](O)[C@H](N2CCC(F)(F)CC2)C1 | 142%
61 | CC(=O)N1CCC(C(=O)NCCN2CCC(C)CC2)CC1 | -2.341%
62 | CCc1cc(CN(C)C(=O)c2nnc(CN(C)C)o2)on1 | -21.92%
63 | CC(C)NC(=O)CN(C)CC(=O)/N=c1/cc[nH]n1C(C)C1CC1 (stereo not given) | -11.27%
64 | O=C(NCC1COCc2c(-c3cccnc3)nnn2C1)c1cccs1.O=C(O)C(F)(F)F (stereo not given) | -12.79%
65 | CCOc1cccnc1C(=O)N1CCCN(c2nc(C)cs2)CC1 | 4.223%
66 | c1coc(-c2nc(CN3CCn4c(nnc4C4CC4)C3)cs2)c1 | 21.52%
67 | COc1ccc2c(c1)CN(C)C(=O)CCN2CC(O)C(C)(C)C (stereo not given) | 100.8%
68 | COC(=O)C(NC(=O)c1cc(C)ccc1C)c1cccnc1 (stereo not given) | -6.12%
69 | O=S(=O)(N1CCCC1)N1CCCCC1CCc1ccccc1 (stereo not given) | 1.463%
70 | CC(C)c1cc(-c2nn3c(C(C)C)nnc3s2)[nH]n1 | -17.87%
71 | CC(C)C1CN(S(C)(=O)=O)CCCN1Cc1ccc(F)cc1 (stereo not given) | 3.687%
72 | O=C(O)C(F)(F)F.O=S(=O)(c1cccc(F)c1)N1CC[C@H]2[C@H]1CCN2c1ncccn1 | -6.82%
73 | CCc1nnc2n1CC(CNCc1ccncc1)CC2 (stereo not given) | -8.895%
74 | CCC1CCCCN1C(=O)c1ccnc(N(C)C)c1 (stereo not given) | 113.6%
75 | O=S(=O)(Cc1ccccc1F)NCCN1CCOCC1 | -10.21%
76 | OC(CN(Cc1ccccc1)Cc1cscn1)c1cccs1 (stereo not given) | -27.1%
77 | O=C(N1CCCC1)N1C[C@H]2CCC[C@@]2(COCc2ccccn2)C1.O=C(O)C(F)(F)F | 108.6%
78 | Cc1noc([C@H]2COC[C@H]3CN(C(=O)Cc4ccc(F)cc4)C[C@H]32)n1 | -6.311%
79 | CC(=O)N1N=C(c2ccccc2)OC1C(=O)NCCc1ccc(O)cc1 (stereo not given) | 114.8%
80 | CCc1ccc(O)c(C(=O)N2CCN(CC(=O)N(CC)CC)CC2)c1 | 11.73%
81 | CN(C)CCNC(=O)c1ccc(S(=O)(=O)N[C@@H]2CCNC2)cc1 | -7.63%

Row | Structure (SMILES) | Percent Effect
82 | CCCNC(=O)NC(=O)CNC(C)(C)c1ccc2c(c1)OCO2 | 110.6%
83 | c1cc(-c2noc(CN3CCc4c(ncn4C4CC4)C3)n2)cs1 | 0.1339%
84 | Cc1cc(C)c(CNC(=O)N2CCC(N3CCNC3=O)CC2)c(C)c1 | -1.308%
85 | COc1cc(F)c(CN2CC[C@@](O)(C3CC3)[C@H](C)C2)cc1OC | 9.055%
86 | c1cc(CNc2ncc(-c3cnccn3)c(C3CC3)n2)ccn1 | 244.3%
87 | CCc1ncc(C(=O)NCC2CCN(Cc3ccncc3)CC2)cn1 | -2.292%
88 | Clc1ccc(C2(NCc3noc(C4CC4)n3)CCCC2)cc1 | 6.408%
89 | COc1cccc([C@@H](C)n2ccnc2-c2cc3n(n2)CCNC3)c1 | -10.36%
90 | Cc1nc(CNC(=O)C(C)Oc2ccccc2F)no1 (stereo not given) | 94.07%
91 | COC(=O)c1cc(C(=O)N2CCCCCC2)n(-c2ccccc2)n1 | -9.69%
92 | c1ccc(COCC2CNCc3nccn3C2)nc1 (stereo not given) | -7.438%
93 | CC(=O)N1CCN(CC(=O)N2CCN(c3cccc(C)c3)CC2)CC1 | -12.32%
94 | O=C(NC1CCCNC1)c1cc(COc2cccc(C(F)(F)F)c2)[nH]n1 (stereo not given) | 2.713%
95 | Cc1ccc2c(n1)N(CCn1cccn1)CCN(C(=O)CC1CC1)C2.O=C(O)C(F)(F)F | 5.383%
96 | Fc1ccc(NC2CCCN(Cc3ccncc3)C2)cc1 (stereo not given) | 7.502%
97 | CC(C)OC(C)c1nnc(SCC(=O)O)n1-c1ccc(F)cc1F (stereo not given) | 15.24%
98 | CCOC(=O)CNC(=O)N1CCc2onc(-c3ccc(Cl)cc3)c2C1 | -4.75%
99 | CN(Cc1ncc[nH]1)CC1CCOc2ccccc2C1 (stereo not given) | 5.15%
100 | CN(C)C[C@@H]1CN(C(=O)Cc2ccc3ccccc3c2)C[C@@H]1CO | -10.12%
101 | Cc1nc(CO[C@H]2CN(C(=O)c3cnoc3C)[C@@H]3COC[C@H]23)cs1.O=C(O)C(F)(F)F | -46.26%
102 | CNC(=O)CN(C)C(=O)Cc1csc(C(C)C)n1 | -0.57%
103 | O=C(O)CSc1nccc(-c2ccc3c(c2)OCO3)n1 | 78.66%
104 | O=C(CCc1ccc(F)c(F)c1)N1CCCCC1Cn1cccn1 (stereo not given) | 87.24%
105 | CC(=O)NCc1noc2c1CN(Cc1ccsc1)CC2 | -0.8794%
